In the library only some 10% were active in any assay of this set; here they are far more common.
NIH3T3 tox: NIH 3T3 cell cytotoxicity. 94,000 tested, 4.3% active. NIH 3T3 viability, CellTiter-Glo ATP luminescence, 48-72 h. Potency, µM (highest dose often 96.7 µM), usual class: inhibitors; also: nearly all actives have a fitted effect of over 55% in size
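ATP-dependent luminescence (CellTiter-Glo) served as the viability signal for NIH 3T3 cells treated with compound for 48 or 72 hr at 37 °C.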
HEK293 tox: kills HEK 293 cells; HEK 293 viability, ATP luminescence (CellTiter-Glo), 48-72 h; Potency, µM (series often up to 115 µM), actives largely listed as inhibitors; 94,000 tested, 6.6% active; also: nearly all actives have a fitted effect of over 60% in size
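CellTiter-Glo luminescence (cellular ATP) was read after 48 or 72 hr of compound exposure at 37 degree Celsius. Cells were HEK 293 plated at 250 cells/well.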
Luciferase inh: inhibitors of firefly (Photinus pyralis) luciferase. 76,000 tested, 2.5% active. P08659. AID 1347043. Potency, µM (highest dose often 115 µM), usual class: inhibitors. purified P. pyralis luciferase, luminescence, biochemical; also: nearly all actives have a fitted effect of over 65% in size
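Biochemical qHTS: compound (6-point titration) added to 10uM D-luciferin plus 10uM ATP in Tris acetate pH 7.5 buffer with Mg, Tween-20 and BSA, then purified enzyme at 10nM; light output imaged.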
NPR1 antag: blocks ANP-stimulated signaling of human Npr1 receptor | AID 1347048 | HEK293 hNpr1 GloSensor cGMP, ANP-stimulated luminescence | 76,000 tested, 1.6% active | Potency, µM (series often up to 46.3 µM), usual class: inhibitors; calls by dose curve; also: nearly all actives have a fitted effect of over 60% in size
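HEK293 cells stably expressing human Npr1 and cGMP GloSensor pGS-40F, loaded 2 h with 2% GloSensor reagent, given compound 30 min at room temperature. Luminescence read before and 20 min after 0.1 nM hNppA.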
GPT2 inhibitor: GPT2 alanine aminotransferase inhibition; 100,000 tested, 0.25% active; Q8TD30; Recombinant GPT2, coupled pyruvate oxidase/HRP Amplex Red fluorescence; Potency, µM (titrated, usually from 57.7 µM), actives largely listed as inhibitors; also: nearly all actives have a fitted effect of over 60% in size
Target sequence (Q8TD30 whole entry, looked up): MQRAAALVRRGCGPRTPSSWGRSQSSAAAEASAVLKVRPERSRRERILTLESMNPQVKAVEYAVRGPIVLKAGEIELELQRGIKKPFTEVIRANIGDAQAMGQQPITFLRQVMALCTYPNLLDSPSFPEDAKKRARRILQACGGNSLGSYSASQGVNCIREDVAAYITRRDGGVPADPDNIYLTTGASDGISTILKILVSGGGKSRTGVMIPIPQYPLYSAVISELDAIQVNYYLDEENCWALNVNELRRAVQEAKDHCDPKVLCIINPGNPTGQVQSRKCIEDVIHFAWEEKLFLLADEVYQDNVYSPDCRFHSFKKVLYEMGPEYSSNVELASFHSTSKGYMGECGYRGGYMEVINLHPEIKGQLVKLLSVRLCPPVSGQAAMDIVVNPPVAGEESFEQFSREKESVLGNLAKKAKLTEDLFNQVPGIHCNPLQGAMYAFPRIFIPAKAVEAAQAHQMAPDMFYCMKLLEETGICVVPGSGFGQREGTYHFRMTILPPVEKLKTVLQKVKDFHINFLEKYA
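Inhibition is scored from Amplex Red fluorescence generated when pyruvate oxidase and HRP act on pyruvate released by GPT2. Reactions contain 10ng/uL enzyme, 250uM a-KG and 2mM L-alanine and run 30 min at room temperature.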
Hits are given with their value; . = inactive; ? = inconclusive; / = no result shown; ! = not active in a repeat; [ ] = another dose, or the depositor's remark. Unless noted, calls follow the shape of the dose curve; as a rule, active = well fitted curve in the direction sought with a large enough effect; inconclusive = small, poorly fitted or top-dose-only effect, or another doubt; inactive = no such curve, though single readings can be large; an effect the other way counts as inactive or inconclusive.

SMILES | NIH3T3 tox | HEK293 tox | Luciferase inh | NPR1 antag | GPT2 inhibitor
COc1ccc([C@H]2C[C@@H](O)[C@@H](O)[C@@H]2NC(=O)C2CCC2)cc1 | . | . | . | . | .
CO[C@H]1C=CC=C(C)C(=O)NC2=CC(=O)C(NCCN(C)C)=C(C[C@@H](C)C[C@H](OC)[C@@H](O)[C@@H](C)C=C(C)[C@@H]1OC(N)=O)C2=O | / | / | / | / | 31µM
Cc1nonc1CN1CCN(c2cc(C3CC(N)C3)nc(N)n2)CC1 (stereo not given) | . | . | . | . | .
CCc1cccc(NC(=O)C2Cn3cccc3C(=O)N2C)c1 (stereo not given) | . | . | . | . | .
O=C(c1ccc2c(c1)N(C(=O)c1ccccc1)CC2)N1CCN(c2cccc(Cl)c2)CC1 | ? | 32µM | . | . | .
O=c1n(-c2ccncc2)nc2n1CCN(Cc1ccsc1)C2 | ? | ? | ? | . | .
CC(=O)c1ccc(C(=O)N2CCC3(CC2)OCCCC3O)s1 (stereo not given) | . | . | . | . | ?
Cc1ccc(Nc2ccnc(N3CC4CCC(C3)N4CC(F)(F)F)n2)cc1 | 28µM | 40µM | / | / | ?
CC1Oc2ccc(NC(=O)Cc3ccc(F)cc3)cc2CN(CC2CC2)C1=O (stereo not given) | ? | 39.8µM | . | . | .
Cc1cc(-c2nn(-c3ccccc3F)cc2CN(C)C(C)c2ccon2)c(C)s1 (stereo not given) | ? | ? | . | . | .
COc1ccc(CN2CCC3(C2)C(=O)N(c2ccccc2)c2ccccc23)cc1 (stereo not given) | ? | 50µM | / | / | .
COc1ccc(-c2ccc3nc(-c4ccccc4)oc3c2)c(OC)c1OC | ? | 45µM | . | . | .
CC1=C[C@@H](CN2CCN(c3ncccn3)CC2)[C@H](C(C)C)C[C@H]1Cc1nnc(-c2ccc(N(C)C)cc2)o1 | ? | 28µM | . | . | .
N#Cc1cccc(-c2c(C(=O)NCc3cccc(C(F)(F)F)c3)nc3sccn23)c1 | ? | 35µM | / | / | .
Cc1cccc(-c2noc([C@@H]3Cc4nc[nH]c4CN3C(=O)CC(C)(C)CC(=O)O)n2)c1 | . | . | ? | . | .
COc1ccc(C(=O)N2CCC3(CC2)OC(=O)N(Cc2ccccc2F)C3(C)c2ccccc2)cc1 (stereo not given) | 35.5µM | 44.7µM | . | . | .
Cc1ccc(CN2CCn3c(nn(-c4ccc(C(F)(F)F)cc4)c3=O)C2)cc1 | ? | ? | . | . | .
CCn1nccc1C(=O)N1CCCn2cc(-c3ccccc3F)nc21 | . | . | . | . | .
CCCNC(=O)N1CCc2c(sc3ncnc(N4CCN(C)CC4)c23)C1 | . | . | . | . | .
CCc1ccc(NC(=O)N2CCCC(c3noc(COc4ccccc4F)n3)C2)cc1 (stereo not given) | ? | ? | 2.2µM | ? | .
C=CCNC(=O)Cc1ccc(N(Cc2ccc(OC)cc2)C(=O)c2ccco2)cc1 | . | ? | . | . | .
COc1ncc(-c2ccnc(-c3nnc(C)n3CCN3CCOCC3)c2)cn1 | ? | . | . | . | .
COc1cccc(-c2ccc(CN3CCCC(NC(=O)Cc4ccc(F)cc4)C3)cc2)c1 (stereo not given) | ? | 32µM | / | / | /
O=C1CC2(CCN(C(=O)C3CCN([S+](=O)([O-])c4cccs4)CC3)CC2)Oc2ccccc2N1 | ? | 28µM | / | / | .
Cc1nnc2ccc(N3CCC(N[S+](=O)([O-])c4ccccc4)CC3)nn12 | 32µM | 45µM | / | / | /
SMILES | NIH3T3 tox | HEK293 tox | Luciferase inh | NPR1 antag | GPT2 inhibitor
CC(C)(Oc1nn(CCN2CCOCC2)c2ccccc12)C(=O)NCCOc1ccccc1 | ? | ? | . | . | .
Cc1noc2c(N3CCNC(=O)C3)cc(-c3cccs3)nc12 | 32µM | ? | . | . | .
CC(C)Oc1ccc2c(NC(=O)C3(C(N)=O)CC3)nn(CC(F)(F)F)c2c1 | . | . | . | . | .[11.5 µM]
COc1ccc(CNC(=O)Cn2cccc2-c2nc(-c3ccccc3)no2)cc1 | . | ? | . | . | .
CN1Cc2cccn2CC1CNC(=O)c1ccnn1C (stereo not given) | . | . | . | . | .
COc1ccc(F)cc1-c1cccc(C(=O)NCCN[S+](=O)([O-])c2ccccc2)c1 | ? | ? | / | / | .
Cc1ccc(-c2cn3c(n2)N(C(=O)c2sc(C)nc2C)CCC3)cc1 | . | . | . | . | .
Cc1cnc(C(=O)NCC2Cn3cccc3C(=O)N2CC(C)C)cn1 (stereo not given) | . | . | . | . | .
COCCNC(=O)c1nc2c(o1)CCN(Cc1cccc(F)c1F)CC2 | ? | . | . | . | .
COc1ccccc1Nc1ccnc(N2CCC(NC(=O)c3ccc(Cl)cc3)CC2)n1 | 31.6µM | 35.5µM | / | / | .
Cc1ccc(Nc2ccnc(N3CCC(NC(=O)Nc4ccc(Cl)cc4)CC3)n2)cc1 | 22µM | 25µM | / | / | .
O=C(NCc1ccccc1)c1noc(-c2ccc3c(c2)OCO3)n1 | ? | ? | 40µM | . | .
c1ccc(CN2CCC3(CC2)CC(c2cccnc2)=NO3)cc1 | . | ? | . | . | .
Cc1nn(-c2ccccc2)c2c1C(C(C)C)N(C1CCN(C(=O)c3ccc(Cl)nc3)C1)C2=O (stereo not given) | . | ? | / | / | /
COc1ccc(C(=O)NCC2c3cc(OC)c(OC)cc3CCN2C(=O)NC(C)C)cc1 (stereo not given) | . | ? | . | . | ?
O=C(c1ccccc1Cl)N1CCCC(C(=O)N2CCC(c3nc4ccncc4[nH]3)C2)C1 (stereo not given) | . | . | / | / | .
CNC(=O)c1cc(C2CC2)nc2c1c(C1CCN(C(=O)Cc3ccccc3)CC1)nn2C | . | 89µM | / | / | /
CN1c2cc(C(=O)Nc3ccc(Br)cc3)ccc2C(=O)N2CCCCC21 (stereo not given) | ? | ? | 32µM | . | .
Cc1noc(C)c1NC(=O)N[C@@H]1C[C@H](COc2ccc(S(C)(=O)=O)cc2)[C@@H](O)[C@H]1O | . | . | . | . | .
CC(=O)Nc1ccc(S(=O)(=O)N[C@@H]2C=C[C@@H](c3c(C)nn(-c4ccc(C(C)(C)C)cc4)c3C)C2)cc1 | ? | 45µM | 45µM | . | .
